Screening data: PubChem, National Center for Advancing Translational Sciences (NCATS)
Shown are actives, neighbours in structure and some others; about 4.2% of the full set was active somewhere.
Mito fusion act: mitochondrial division inhibition or fusion activation | S. cerevisiae fusion-defective mutant growth rescue, CellTiterGlo 48 h | Potency, µM (titrated, usually from 46.1 µM), inactives show at the highest dose growth rescue (activation), usual class: activators | 320,000 compounds, 0.23% hits | AID 485298; note: % of control where 0% means no effect; nearly all actives have a fitted effect of over 45% in size
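Compounds are tested for their ability to restore growth of mitochondrial fusion-defective yeast strains at non-permissive 37C in YPEG medium over 48 hours. Viability is quantified by luciferase luminescence.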
Integrin act MD: integrin-mediated muscular dystrophy alleviation activation. Potency, µM (titrated, usually from 38.3 µM), without a hit: top-dose activation, usual class: activators. AID 624291. alpha7betagal myoblasts, beta-gal FDG fluorescence, 48 h. 350,000 compounds, 0.064% hits;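 note: 100% = response of the positive control SU9516; nearly all actives have a fitted effect of over 60% in size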
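alpha7betagal+/- myoblasts (passage 13, 250/well) treated 48 h at 37C with compounds at 1:260 dilution of DMSO stock. Lysed, then beta-galactosidase activity read as FDG fluorescence (ex 480/em 540) after 30 min, with pre-read for autofluorescence.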
A-T KAP1 phos: potential ataxia-telangiectasia treatment. F2112 A-T fibroblasts, KAP-1 phosphorylation AlphaLISA; neocarzinostatin DNA damage 30 min before lysis. Potency, µM (series often up to 57.5 µM), for the others: at the top dose activation, hits mostly activators. 320,000 compounds, 0.19% hits. AID 485349; note: % of control where 0% means no effect; nearly all actives have a fitted effect of over 45% in size
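hTERT-immortalized A-T patient fibroblasts (F2112), 500 cells/well in OPTI-MEM, 1% FBS, got compounds for 60 min, then NCS for 30 min at 37C. Lysates were then assayed for phospho-KAP-1 by AlphaLISA (anti-pKAP1 donor, anti-KAP1 acceptor beads), 6 hr at 25C.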
MCF10A rereplic: inducers of DNA re-replication in MCF 10A breast cells | 350,000 compounds, 2.9% hits | MCF 10A DNA re-replication, Hoechst nuclear intensity, 48 h | Potency, µM (doses to about 46.1 µM), for the others: at the top dose activity, positive = re-replication, most hits filed as activators; note: % of control where 0% means no effect; nearly all actives have a fitted effect of over 50% in size
SW480 rerep: inducers of DNA re-replication in SW480 colon cancer cells; AID 624297; SW480 DNA re-replication, Hoechst DNA content imaging, 48 h; 340,000 compounds, 1.8% hits; Potency, µM (doses to about 46.1 µM), without a hit: at the highest dose re-replication activation, usual class: activators; note: % of control where 0% means no effect; nearly all actives have a fitted effect of over 55% in size
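Image-based read-out: total Hoechst fluorescence of nuclei (405 nm excitation, 500-530 nm emission), with hits raising the fraction of high-intensity nuclei. SW480 colon cells incubated 48 hr with compounds at 37 C.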
Starred values were filed as active, the others as inactive; ? = inconclusive; · = no result shown; ! = repeats disagree; [ ] = dose if it differs, or a comment. Calls come from the whole dose curve; as a rule, active = well fitted activation curve with a large enough effect; inconclusive = small, poorly fitted or top-dose-only effect; inactive = no such curve, though single readings can be large or run the other way. Potency is the fitted concentration of half-maximal effect.

SMILES	Mito fusion act	Integrin act MD	A-T KAP1 phos	MCF10A rereplic	SW480 rerep
O=C(COC(=O)c1cc(Br)ccc1O)Nc1cc(S(=O)(=O)N2CCCC2)ccc1Cl	2%	0%	-1%	5%	-10%
CN(C)S(=O)(=O)N1CCN(CC(O)COc2ccc3cc(Br)ccc3c2)CC1 (stereo not given)	-28%	2%	8%	0%	10%
Nc1ccc(-n2nc3ccccc3n2)cc1	·	-16%	·	23µM*	?
CN(CC(=O)Nc1cccc(F)c1)C(=O)c1ccc2c(c1)CC(c1ccccc1)OC2=O (stereo not given)	-4%	-6%	-1%	18µM*	18µM*
Cc1ccc(CNC(=O)C2CC(c3ccccc3F)=NO2)cc1 (stereo not given)	-3%	-18%	-16%	3.3µM*	?
CC(C)C(NC(=O)CSc1ccc(Cl)cc1)C(C)C	5%	-32%	·	26µM*	-1%
Nn1c(SCc2ccccc2)nnc1-c1ccccn1	-4%	1%	13%	0%	-8%
Cc1ccnc(N/N=C/c2ccco2)n1	-2%	-7%	·	2.9µM*	16µM*
COCCN1C=C(C(=O)OC)C(c2ccccc2Cl)C(C(=O)OC)=C1	-4%	8.9µM*	?	13µM*	21µM*
Cc1[nH]c2ccccc2c1C(=O)CCl	-18%	-6%	-2%[11.5 µM]	10µM*	13µM*
S=C(Nc1ccc(Cl)cc1)Nc1ccc2c(c1)OCCO2	-15%	6%	7%	11%	5.2µM*
COC(=O)C1=C(O)/C(=C\c2ccc(OCC(=O)Nc3ccccc3OC)cc2)N=C1C	5%	24%	5%	0%	7%
Cc1cc(/C=C2\C(=N)N3N=CSC3=NC2=O)c(C)n1Cc1ccccc1	8%	-7%	4%	29µM*	-10%
COc1ccccc1NC(=O)CN1CCN(CC(=O)Nc2ccc(C)c(F)c2)CC1	-8%	-13%	1%	15%	9%
CCOC(=O)CNC(=O)N1C[C@H]2CON(C)[C@H]2C[C@H]1c1ccccc1Br	·	13%	·	·	·
O=C(C1=C(c2ccccc2)C(=O)c2ccccc2C1=O)c1ccccc1	-14%	-62%	17%	5.2µM*	7.3µM*
CCCn1c(N/N=C(C)\C=C\c2ccccc2)nc2c1c(=O)[nH]c(=O)n2C	1%	·	7%	·	·
O=[N+]([O-])c1ccc(N2N=C(c3ccccc3)CC2c2ccccc2O)cc1 (stereo not given)	-48%	·	-7%	·	·
Cc1c(-c2cccc(Cl)c2)nc2ccccc2c1C(=O)OC/C(O)=C(\C#N)c1nc2ccccc2[nH]1	3%	1%	-1%	5.2µM*	?
Cc1cc(Cl)ccc1NC(=O)C1CCN(S(C)(=O)=O)CC1	-4%	-21%	-1%	-24%	3%
CCN(CC)c1ccc(/C=N/N=C(c2ccccc2)c2ccccc2)c(O)c1	0%	-15%	-10%	?	23µM*
COc1ccccc1-n1c(-c2ccccc2)c[nH]c1=S	?	-28%	4%	5.2µM*	-7%
Cc1ccc(N2CC(C(=O)NCC3CCCO3)CC2=O)cc1Cl (stereo not given)	-2%	-14%	5%	-4%	1%
O=C1CCCC(O)=C1Sc1cc(Cl)c(Cl)cc1Cl	·	-22%	·	1%	-16%
COC(=O)c1cc(=O)n2c(sc3ccccc32)c1C#N	1%	0%	-1%	21µM*	23µM*
O=C(CSc1nc2ccccc2nc1N1CCOCC1)N1CCN(c2ccccc2)CC1	24%	-12%	17%	-2%	-5%
O=S1(=O)C[C@H]2NC(=S)N(c3ccccc3)[C@H]2C1	-2%	-43%	-3%	-1%	1%
Cn1nnnc1Sc1ncnc2scc(-c3ccccc3)c12	-2%	-44%	2%	?	16µM*
Cc1ccc(N=C2NC(=O)/C(=C/c3cn(C)c4ccccc34)S2)cc1C	?	4%	-4%	21µM*	?
Cc1ccc(S(=O)(=O)N2CCOCC2)cc1C(=O)N(C)CCOc1ccc(Cl)cc1	13%	-19%	22µM*	3%	1%
